# Efflux pump inh: inhibitors of Candida efflux pumps in yeast, primary screen, S. cerevisiae, Nile Red, multiplex; hit rate 0.44% among 330,000; S. cerevisiae Candida pump triplex; inhibition, % at 10 µM;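 active = plate passing quality check with inhibition over a set limit, or well fluorescence over plate mean plus 4 SD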;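 note: Nile Red retained in pooled yeast measured as flow cytometry median fluorescence; 0% = buffer negative control and 100% = Enniatin B positive control; higher means more Nile Red kept so more efflux inhibition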
# RPL19A TOR yeast: RPL19A-GFP expression modulators in yeast, primary screen, cell-based, S. cerevisiae, multiplex flow cytometry, MLPCN; S. cerevisiae RPL19A-GFP strain, 3 h; active compounds read low; percent response vs DMSO, % at 10 µM; hit rate 0.3% among 330,000; AID 2025, 2009;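 active = percent response vs DMSO below 50%; inconclusive = fewer than 70 events counted for the yeast strain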;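 note: median channel GFP fluorescence of the barcoded RPL19A-GFP strain; ratio of sample median GFP to plate DMSO average so 100% = DMSO; lower means less RPL19A-GFP as with rapamycin TOR inhibition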
# LAP4 TOR yeast: modulators of LAP4-GFP expression in yeast, primary screen, S. cerevisiae, multiplex flow cytometry, MLPCN library; AID 2023, 2009; 3 h; median GFP as percent of DMSO wells; hit rate 0.34% among 320,000; GFP response vs DMSO, % at 10 µM;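 active = GFP response vs DMSO above a set limit, about the screen mean plus 3 SD, cut at about 150% in these data; inconclusive = under 70 cell events counted for the yeast strain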
# AGP1-GFP MLPCN: modulators of AGP1-GFP expression in yeast TOR pathway, primary screen, cell-based, multiplex flow cytometry, S. cerevisiae, MLPCN library; 3 h; GFP as percent of DMSO wells; GFP response vs DMSO, % at 10 µM; hit rate 0.02% among 320,000;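 active = GFP response relative to DMSO above a set limit, near screen average plus 3 SD, cut at about 150% in these data; inconclusive = fewer than 70 cells counted for the yeast strain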;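 note: median GFP channel fluorescence of the gated AGP1 strain per well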
# MEP2-GFP yeast: modulators of MEP2-GFP levels in yeast, primary screen, S. cerevisiae, multiplex flow cytometry, MLPCN library; S. cerevisiae MEP2-GFP strain, 3 h; 100% = DMSO control level; GFP response vs DMSO, % at 10 µM; hit rate 0.51% among 330,000; AID 2016, 2009;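 active = GFP response versus DMSO above a set limit, roughly screen mean plus 3 SD, cut at about 180% in these data; inconclusive = fewer than 70 cells counted for a yeast strain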;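 note: median GFP fluorescence of the barcode-gated MEP2-GFP cells per well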
# CIT2 TOR yeast: modulators of CIT2-GFP expression in yeast, primary screen, S. cerevisiae, GFP fusion, multiplex flow cytometry, MLPCN library. S. cerevisiae CIT2-GFP strain, 3 h; 100 means same as DMSO wells. AID 2029, 2009. GFP response vs DMSO, % at 10 µM. hit rate 0.065% among 320,000;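 active = GFP response relative to DMSO above a set limit, near the screen mean plus 3 SD, cut at about 150% in these data; inconclusive = Fewer than 70 cells measured for a yeast strain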;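 note: ratio of well median GFP fluorescence to mean of DMSO wells on the plate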
# Starred values were filed as active, the others as inactive; ? = inconclusive; . = not tested or not shown; [ ] = dose if it differs, or a comment. Only some compounds are listed: those with a hit (about 1.3% of all), similar ones and a draw of the others.
SMILES,Efflux pump inh,RPL19A TOR yeast,LAP4 TOR yeast,AGP1-GFP MLPCN,MEP2-GFP yeast,CIT2 TOR yeast
O=c1[nH]c(C2CCN(S(=O)(=O)c3ccccc3)CC2)nc2c1nnn2Cc1ccc2c(c1)OCCO2,-0.2,95.6,100.9,102.0,103.9,98.0
COc1ccc(C(C)=O)cc1COC(=O)c1ccc2c(c1)OCO2,0.4,97.5,98.9,96.7,102.0,90.6
O=C(Cc1ccc([N+](=O)[O-])cc1)Nc1cccc(C(=O)N2CCCCC2)c1,0.0,101.4,92.7,88.1,94.0,80.7
CCOC(=O)C(Cc1ccc(O)cc1)NC(=O)CCc1c[nH]c2ccccc12 (stereo not given),0.0,104.3,99.0,98.7,108.7,106.2
N=c1c(C(=O)NCCN2CCOCC2)cc2c(=O)n3ccccc3nc2n1CCCN1CCOCC1,0.1,51.7,77.8,?,247.5*[may fluoresce violet],?
O=C(CSc1cccc[n+]1[O-])c1cc2ccccc2o1,0.2,91.3,154.8*,89.6,95.5,82.6
CS(=O)(=O)N(CCc1ccccc1)CC(=O)N1CCCC1,-0.1,42.8*[may fluoresce violet],?,?,?,?
CC1CC(O)(CC(O)(c2ccccc2)c2ccccc2)C(C)CN1C (stereo not given),0.2,65.4,74.8,?,251.3*[may fluoresce violet],?
O=C(C1CC1)N1CCc2cc(S(=O)(=O)NCCC3=CCCCC3)ccc21,0.0,95.4,82.0,93.6,95.7,.
COC(=O)c1ccc(OC(=O)CS(=O)c2ccccc2[N+](=O)[O-])cc1 (stereo not given),0.5,69.2,220.1*[may fluoresce violet],21.1,191.0*[may fluoresce violet],?
Cc1ccc(S(=O)(=O)NN2C(=O)/C(=C/c3ccc(F)cc3)SC2=S)cc1,0.0,99.9,92.0,99.8,110.1,101.0
Cc1cc(=O)oc2c3c(cc(OCC(=O)Nc4ccc(CCO)cc4)c12)OC(C)(C)CC3,0.3,40.7*[may fluoresce violet],90.4,?,209.4*[may fluoresce violet],?
Oc1ccccc1N=N/C(=N/Nc1ccccc1O)c1ccccc1,-0.4,100.0,130.3,90.7,100.4,99.4
Cn1nc(C(F)(F)F)c(C(=O)Nc2ccc(Cl)cc2)c1Cl,-0.1,23.1*[may fluoresce violet],72.0,18.4,352.9*[may fluoresce violet],?
CCOc1ccc(OCCCC(=O)N2CCN(S(=O)(=O)c3ccccc3C#N)CC2)cc1,0.5,91.8,91.2,95.2,95.8,95.1
CC(C)=CCN1CCN(Cc2c(C)nn(C)c2Cl)CC1CCO (stereo not given),0.1,104.7,106.5,103.7,106.1,103.4
Cc1c(C(=O)N2CCN(C)CC2)oc2c1C(=O)CC(C)(C)C2,0.1,63.3,99.9,24.3,211.9*[may fluoresce violet],?
COc1ccccc1CNCC(=O)Nc1ccc(N(C)C)cc1,2.3,103.7,95.6,101.1,97.1,99.3
Nc1ncnc2c1CCC2,-0.1,59.7,101.9,27.8,212.6*[may fluoresce violet],?
CC1CN(C(=O)COC(=O)c2cc(=O)c3ccccc3o2)CC(C)O1 (stereo not given),0.0,100.3,94.8,105.2,98.1,109.5
CCOC(=O)c1ccc(Nc2nc(C)cc(C)n2)cc1,-0.1,105.8,99.6,98.7,108.2,98.2
NC(N)=NS(=O)(=O)c1ccc(NC(=S)NC(=O)c2ccc(Br)cc2)cc1,-0.1,95.8,102.9,93.6,96.3,86.5
O=C(CSc1cn[nH]n1)Nc1ccc(Cl)cc1Cl,0.1,51.6,76.2,?,238.9*[may fluoresce violet],?
O=S(=O)(NCCc1ccccn1)c1ccc(OC(F)(F)F)cc1,-0.4,95.3,111.3,123.2,112.0,170.9*[may fluoresce green]
CC(=O)N[C@@H](CC(=O)N[C@H](CCC(=O)O)C(=O)O)C(=O)O,-0.1,47.3*[may fluoresce violet],100.3,15.8,528.1*[may fluoresce violet],?
Cc1nn(C)cc1S(=O)(=O)NCc1ccc2c(c1)OCO2,0.1,102.3,91.7,100.5,104.0,107.7
N#CCCSc1ccccc1NC(=O)c1cc(=O)c2ccccc2o1,0.0,95.2,94.0,92.6,90.5,98.0
CCOC(Cn1c(SCc2cc(C(C)=O)ccc2OC)nc2ccccc2c1=O)OCC,-0.2,99.7,99.1,97.0,112.5,117.4
COc1ccc(C(=O)NCCSc2ccccc2)cc1,-0.5,100.3,111.8,92.7,101.1,89.8
CN1CCN(C(=O)/C(=C/c2ccccc2Cl)NC(=O)c2ccccc2)CC1,-0.1,67.3,93.2,19.6,475.4*[may fluoresce violet],?
